{"source": "PubChem BioAssay (EPA / NIEHS)", "key": {"[1]": {"target": "human Neonicotinoid receptor (NNR), CHRNA2 (gene 1135) (UniProt Q15822)", "sequence (Q15822 whole entry, looked up)": "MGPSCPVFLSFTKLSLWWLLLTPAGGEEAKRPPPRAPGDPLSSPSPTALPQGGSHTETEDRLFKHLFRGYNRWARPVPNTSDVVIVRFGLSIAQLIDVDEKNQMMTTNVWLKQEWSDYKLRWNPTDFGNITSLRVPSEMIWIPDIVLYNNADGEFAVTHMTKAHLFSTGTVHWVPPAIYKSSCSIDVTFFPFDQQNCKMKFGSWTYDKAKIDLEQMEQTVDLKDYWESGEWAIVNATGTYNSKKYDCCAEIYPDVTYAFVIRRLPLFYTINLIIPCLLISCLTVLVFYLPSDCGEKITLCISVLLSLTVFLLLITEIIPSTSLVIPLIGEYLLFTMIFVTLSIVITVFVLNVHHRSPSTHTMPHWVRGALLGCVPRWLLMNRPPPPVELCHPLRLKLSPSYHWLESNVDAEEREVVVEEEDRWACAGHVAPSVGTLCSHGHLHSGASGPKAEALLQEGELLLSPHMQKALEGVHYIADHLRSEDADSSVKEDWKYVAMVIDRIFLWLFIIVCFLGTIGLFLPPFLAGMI", "assay": "NVS_LGIC_hNNR_NBungSens: NovaScreen (NVS) Ligand-Gated Ion Channel Assay for human Neonicotinoid receptor (NNR) (AID 2283313)", "method_in_brief": "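Radioligand displacement on human neuroblastoma membranes, 2 h, filter-based scintillation counting. Primary screen in duplicate at 25 uM; chemicals passing threshold (e.g. 30% inhibition) run singleton concentration-response to 50 uM; loss of binding fitted versus DMSO.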"}, "[2]": {"read-out": "xenobiotic metabolism (CYP2C9), CYP2C9 (gene 1559)", "assay": "CLD_CYP2C9_6hr: CellzDirect (CLD) Gene Expression Assay for xenobiotic metabolism (CYP2C9) at 6 hours (AID 2283664)", "method_in_brief": "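Primary human hepatocytes dosed daily with test chemicals at multiple concentrations; harvested at 6 h. CYP2C9 mRNA induction measured by qNPA chemiluminescence. Gain of signal fitted against 0.2% DMSO vehicle; cytotoxicity annotated from phase-contrast morphology.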"}, "[3]": {"test_system": "rat Monoamine Oxidase, MAO-A, Central (MAOAC), gene 29253", "assay": "NVS_ENZ_rMAOAC: NovaScreen (NVS) Enzymatic Assay for rat Monoamine Oxidase, MAO-A, Central (MAOAC) (AID 2283243);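 also: potency refers to inhibition seen as signal drop below DMSO baseline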", "method_in_brief": "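Inhibition of rat brain-derived MAO-A was read by scintillation counting after 1.5 h exposure. Compounds screened first at 25 uM in duplicate, then in dose series if active.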"}, "[4]": {"target": "rat Corticotropin Releasing Factor Receptor (CRF), Crhr1 (gene 58959) (UniProt P35353)", "sequence (P35353 whole entry, looked up)": "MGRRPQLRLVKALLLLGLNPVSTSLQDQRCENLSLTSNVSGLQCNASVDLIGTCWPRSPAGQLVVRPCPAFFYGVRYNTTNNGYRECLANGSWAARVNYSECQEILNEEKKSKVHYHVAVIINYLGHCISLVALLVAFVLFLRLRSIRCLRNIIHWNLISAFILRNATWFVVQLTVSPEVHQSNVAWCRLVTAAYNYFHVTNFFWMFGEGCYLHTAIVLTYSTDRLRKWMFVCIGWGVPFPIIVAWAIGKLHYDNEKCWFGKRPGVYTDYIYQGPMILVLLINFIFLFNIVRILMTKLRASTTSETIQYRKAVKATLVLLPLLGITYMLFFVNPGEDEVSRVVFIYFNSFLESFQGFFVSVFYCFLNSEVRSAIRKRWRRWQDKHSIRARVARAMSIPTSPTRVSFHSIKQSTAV", "assay": "NVS_GPCR_rCRF: NovaScreen (NVS) G Protein-Coupled Receptor Assay for rat Corticotropin Releasing Factor Receptor (CRF) (AID 2283300)", "method_in_brief": "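Rat cortical membranes used as receptor source in a radioligand competitive displacement binding assay; scintillation read 2 h after dosing. Primary screen run in duplicate at 25 uM; loss of signal versus DMSO baseline indicates binding.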"}, "[5]": {"assay": "TOX21_TRB_BLA_Agonist_Followup_viability: Viability Assessment in the Tox21 Thyroid Hormone Receptor beta Agonism Beta-lactamase (BLA) Follow-Up Assay (AID 2283956)", "method_in_brief": "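TRb-bla HEK293T cells (GAL4-DBD/human TRb LBD) in 2% charcoal-stripped FBS medium were exposed 18 h at 37C to 11 concentrations in triplicate. CellTiter-Glo ATP luminescence was read after 30 min at room temperature, with bidirectional fitting against DMSO.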"}, "[6]": {"target": "Norway rat Vesicular Monoamine Transporter (VMAT2), neurotransmitter transporter, Slc18a2 (gene 25549) (UniProt Q01827)", "sequence (Q01827 whole entry, looked up)": "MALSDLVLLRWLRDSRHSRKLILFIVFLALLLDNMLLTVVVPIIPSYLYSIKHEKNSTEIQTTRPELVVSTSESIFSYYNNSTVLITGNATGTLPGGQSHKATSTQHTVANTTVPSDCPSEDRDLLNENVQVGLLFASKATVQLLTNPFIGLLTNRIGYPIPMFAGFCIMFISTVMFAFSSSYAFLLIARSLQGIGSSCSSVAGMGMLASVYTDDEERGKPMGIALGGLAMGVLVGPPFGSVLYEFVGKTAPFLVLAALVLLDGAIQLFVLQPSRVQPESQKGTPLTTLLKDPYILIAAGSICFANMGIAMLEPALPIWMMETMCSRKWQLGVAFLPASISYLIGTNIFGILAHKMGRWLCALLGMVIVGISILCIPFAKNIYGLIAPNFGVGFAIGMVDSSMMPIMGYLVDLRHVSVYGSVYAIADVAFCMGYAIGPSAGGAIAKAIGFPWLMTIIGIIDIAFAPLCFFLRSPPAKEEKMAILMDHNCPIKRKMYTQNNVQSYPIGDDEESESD", "assay": "NVS_TR_rVMAT2: NovaScreen (NVS) Transporter Assay for Norway rat Vesicular Monoamine Transporter (VMAT2), neurotransmitter transporter (AID 2283376);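 also: actives lower the bound radioligand signal below the DMSO level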", "method_in_brief": "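Radioligand displacement binding on rat forebrain tissue preparation, filter-based scintillation read-out 1 hour after dosing. Primary screen in duplicate at 25 uM, then concentration series for actives; loss of signal versus DMSO.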"}, "[7]": {"target": "Voltage-dependent N-type calcium channel subunit alpha-1B (Rattus norvegicus) (UniProt Q02294)", "assay": "NVS_IC_rCaChN: NovaScreen (NVS) Ion Channel Assay for rat Calcium Channel, Type N (CaChN) (AID 2283317)"}, "[8]": {"target": "rat Neurotensin Receptor (NTS), Ntsr1 (gene 366274) (UniProt P20789)", "sequence (P20789 whole entry, looked up)": "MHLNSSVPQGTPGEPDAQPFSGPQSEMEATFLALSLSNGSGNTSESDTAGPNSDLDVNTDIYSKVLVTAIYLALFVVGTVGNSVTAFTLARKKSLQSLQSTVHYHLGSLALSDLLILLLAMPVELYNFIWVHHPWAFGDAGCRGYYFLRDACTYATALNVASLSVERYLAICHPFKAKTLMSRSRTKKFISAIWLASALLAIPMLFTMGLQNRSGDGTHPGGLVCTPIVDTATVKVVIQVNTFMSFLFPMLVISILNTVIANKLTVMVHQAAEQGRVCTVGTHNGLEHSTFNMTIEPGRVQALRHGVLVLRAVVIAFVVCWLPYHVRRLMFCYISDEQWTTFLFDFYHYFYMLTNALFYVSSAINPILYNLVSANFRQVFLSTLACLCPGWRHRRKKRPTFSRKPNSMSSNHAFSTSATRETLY", "assay": "NVS_GPCR_rNTS: NovaScreen (NVS) G Protein-Coupled Receptor Assay for rat Neurotensin Receptor (NTS) (AID 2283308)", "method_in_brief": "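Rat forebrain membranes; radioligand binding with competitive displacement, read by filter-based scintillation counting 1 h after dosing. Primary screen in duplicate at 25 uM; actives (e.g., 30% inhibition) rerun in concentration-response up to 50 uM, loss-of-signal versus DMSO.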"}, "[9]": {"target": "rat Gamma-Aminobutyric Acid Type A Receptor BDZ, alpha 6 site (GABARa6), Gabra6 (gene 29708) (UniProt P30191)", "sequence (P30191 whole entry, looked up)": "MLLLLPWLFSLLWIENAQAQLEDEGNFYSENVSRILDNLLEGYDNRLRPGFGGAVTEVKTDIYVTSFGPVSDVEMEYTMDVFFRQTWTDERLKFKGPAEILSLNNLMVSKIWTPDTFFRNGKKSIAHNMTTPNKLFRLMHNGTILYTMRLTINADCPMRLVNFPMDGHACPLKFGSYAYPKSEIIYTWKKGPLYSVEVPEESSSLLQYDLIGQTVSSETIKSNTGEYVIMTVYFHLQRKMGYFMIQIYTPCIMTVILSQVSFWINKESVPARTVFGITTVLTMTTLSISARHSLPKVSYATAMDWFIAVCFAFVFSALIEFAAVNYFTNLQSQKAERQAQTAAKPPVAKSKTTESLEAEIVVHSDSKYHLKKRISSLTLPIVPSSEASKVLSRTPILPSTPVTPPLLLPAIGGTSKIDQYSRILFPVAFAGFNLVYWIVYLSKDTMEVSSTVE", "assay": "NVS_LGIC_rGABARa6: NovaScreen (NVS) Ligand-Gated Ion Channel Assay for rat Gamma-Aminobutyric Acid Type A Receptor BDZ, alpha 6 site (GABARa6) (AID 2283339)", "method_in_brief": "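Rat cerebellar membranes; radioligand binding, filtration and scintillation counting, read 1 h after dosing. Single-concentration duplicate screen at 25 uM, then concentration-response up to 50 uM for actives; loss of signal fitted versus DMSO baseline.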"}, "[10]": {"assay": "ATG_M_32_XSP2: Attagene TRANS-FACTORIAL Multi-Species (XSP2) HepG2 Assay for M19 Transcription Factor (Internal Marker) (AID 2283826)", "method_in_brief": "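Transfected HepG2 (multiplexed GAL4-UAS reporters), 24 h chemical exposure, 3 nM 6-alpha-fluorotestosterone + 1.5 nM norgestrel added. RNA → oligo(dT) RT → PCR → 6-FAM primer extension → HpaI cut → CE. Fitted upward vs DMSO.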"}, "[11]": {"assay": "CCTE_Harrill_HTTr_Viability_MCF7: CCTE's 6-hour Cell Viability Assessment for the High-Throughput Transcriptomics (HTTr) Platform, in MCF-7 cells cultured in DMEM + 10% fetal bovine serum, Harrill Lab (AID 2284010; active = hit-call score of the fitted dose curve at least 0.9, where 1 is the maximum; inactive = score below 0.9)", "method_in_brief": "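Viability measured through PI dye exclusion by high-content imaging at 6 h post-dosing.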"}, "[12]": {"assay": "CCTE_Harrill_HTTr_Apoptosis_MCF7: CCTE's 6-hour Apoptosis Assessment for the High-Throughput Transcriptomics (HTTr) Platform, in MCF-7 cells cultured in DMEM + 10% fetal bovine serum, Harrill Lab (AID 2284011; active = hit-call score of the fitted dose curve at least 0.9, where 1 is the maximum; inactive = score below 0.9)", "method_in_brief": "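MCF-7 (DMEM + 10% FBS), 384-well; 8-pt dilution series, 6 h chemical exposure; caspase-3/7 activation via CellEvent Caspase 3/7 Green, HCI; bidirectional fit vs DMSO.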"}}, "note": "Records with an inconclusive call do not appear. The source made the active and inactive calls. The calls were made as follows, unless noted: active = hit-call score of the fitted dose curve at least 0.9, where 1 is the maximum; inconclusive = response in the unintended direction; inactive = score below 0.9.", "data": [{"smiles": "CCCOC(=O)NCCCN(C)C", "values": [{"measurement": "AC50", "setting": "[1]", "value": "7.3 µM (active)"}, {"measurement": "outcome", "setting": "[2]", "value": "inactive"}]}, {"smiles": "Oc1cccc2c(O)cccc12", "values": [{"measurement": "AC50", "setting": "[3]", "value": "25 µM (active)"}]}, {"smiles": "CC(=O)CCc1ccc(O)cc1", "values": [{"measurement": "AC50", "setting": "[3]", "value": "17.5 µM (active)"}]}, {"smiles": "CCNc1nc(N)nc(Cl)n1", "values": [{"measurement": "AC50", "setting": "[3]", "value": "37.6 µM (active)"}, {"measurement": "outcome", "setting": "[4]", "value": "inactive"}, {"measurement": "outcome", "setting": "[5]", "value": "inactive"}]}, {"smiles": "CCCCCCCCCCCCCCCCO", "values": [{"measurement": "outcome", "setting": "[3]", "value": "inactive"}]}, {"smiles": "CC(=O)Nc1ccc(C(=O)CCl)cc1", "values": [{"measurement": "AC50", "setting": "[3]", "value": "5.58 µM (active)"}]}, {"smiles": "Cc1cc(C)c(C=O)c(C)c1", "values": [{"measurement": "AC50", "setting": "[3]", "value": "19.9 µM (active)"}, {"measurement": "outcome", "setting": "[6]", "value": "inactive"}]}, {"smiles": "CC(=O)Nc1ccc(N=Nc2cc(C)ccc2O)cc1", "values": [{"measurement": "AC50", "setting": "[3]", "value": "0.0709 µM (active)"}]}, {"smiles": "COc1ccc2nc(N)sc2c1", "values": [{"measurement": "AC50", "setting": "[3]", "value": "9.33 µM (active)"}]}, {"smiles": "c1ccc2c(c1)[nH]c1ccccc12", "values": [{"measurement": "AC50", "setting": "[3]", "value": "16.7 µM (active)"}]}, {"smiles": "O=C1c2ccccc2C(=O)c2c(O)ccc(O)c21", "values": [{"measurement": "AC50", "setting": "[3]", "value": "18.3 µM (active)"}]}, {"smiles": "OCC(CO)(CO)CO", "values": [{"measurement": "outcome", "setting": "[7]", "value": "inactive"}]}, {"smiles": "Cc1c(Cl)c(=O)oc2cc(O)ccc12", "values": [{"measurement": "AC50", "setting": "[3]", "value": "12.2 µM (active)"}]}, {"smiles": "Oc1ccc(Nc2ccccc2)cc1", "values": [{"measurement": "AC50", "setting": "[3]", "value": "17.7 µM (active)"}]}, {"smiles": "OCCO", "values": [{"measurement": "outcome", "setting": "[4]", "value": "inactive"}]}, {"smiles": "C[C@]12CC[C@@H]3c4ccc(O)cc4CC[C@H]3[C@@H]1CCC2=O", "values": [{"measurement": "outcome", "setting": "[4]", "value": "inactive"}]}, {"smiles": "O=C(c1ccccc1)c1ccc(O)cc1O", "values": [{"measurement": "AC50", "setting": "[3]", "value": "21 µM (active)"}, {"measurement": "outcome", "setting": "[6]", "value": "inactive"}]}, {"smiles": "C=Cc1cccc(C)c1", "values": [{"measurement": "outcome", "setting": "[3]", "value": "inactive"}]}, {"smiles": "Cc1ccc2sc3cccc(C)c3c2c1", "values": [{"measurement": "outcome", "setting": "[3]", "value": "inactive"}]}, {"smiles": "c1ccc2c(c1)ccc1ncccc12", "values": [{"measurement": "AC50", "setting": "[3]", "value": "2.35 µM (active)"}]}, {"smiles": "COC(=O)c1ccccc1C(=O)O", "values": [{"measurement": "outcome", "setting": "[3]", "value": "inactive"}, {"measurement": "outcome", "setting": "[8]", "value": "inactive"}]}, {"smiles": "Nc1cccc(N)c1", "values": [{"measurement": "AC50", "setting": "[3]", "value": "4.33 µM (active)"}]}, {"smiles": "Nc1ccc(Oc2cccc(Oc3ccc(N)cc3)c2)cc1", "values": [{"measurement": "AC50", "setting": "[3]", "value": "22.7 µM (active)"}]}, {"smiles": "CNNCc1ccc(C(=O)NC(C)C)cc1", "values": [{"measurement": "AC50", "setting": "[3]", "value": "18 µM (active)"}]}, {"smiles": "c1ccc2cc3ccccc3cc2c1", "values": [{"measurement": "AC50", "setting": "[3]", "value": "25 µM (active)"}]}, {"smiles": "CN1CN(C)CN(C)C1", "values": [{"measurement": "outcome", "setting": "[3]", "value": "inactive"}]}, {"smiles": "COC(=O)c1ccc(I)cc1S(=O)(=O)NC(=O)Nc1nc(C)nc(OC)n1", "values": [{"measurement": "outcome", "setting": "[8]", "value": "inactive"}]}, {"smiles": "O=[N+]([O-])c1ccc(O)cc1C(F)(F)F", "values": [{"measurement": "AC50", "setting": "[3]", "value": "21.1 µM (active)"}]}, {"smiles": "C=CC(=O)OCCN(CC)CC", "values": [{"measurement": "outcome", "setting": "[3]", "value": "inactive"}]}, {"smiles": "Oc1cccc2ccccc12", "values": [{"measurement": "AC50", "setting": "[3]", "value": "15.4 µM (active)"}]}, {"smiles": "CCN(CC)c1ccc2c(C)cc(=O)oc2c1", "values": [{"measurement": "AC50", "setting": "[3]", "value": "8.36 µM (active)"}]}, {"smiles": "CCCCCCCCCCCCCCCC[N+](C)(C)Cc1ccccc1", "values": [{"measurement": "outcome", "setting": "[3]", "value": "inactive"}]}, {"smiles": "CC=Cc1ccc(OCC)c(O)c1", "values": [{"measurement": "AC50", "setting": "[3]", "value": "20.3 µM (active)"}, {"measurement": "outcome", "setting": "[9]", "value": "inactive"}]}, {"smiles": "CCOc1ccc(NC(N)=O)cc1", "values": [{"measurement": "AC50", "setting": "[3]", "value": "16.6 µM (active)"}]}, {"smiles": "O=c1c2ccccc2oc2ccccc12", "values": [{"measurement": "AC50", "setting": "[3]", "value": "7.58 µM (active)"}]}, {"smiles": "COCCOCCOCCOC", "values": [{"measurement": "outcome", "setting": "[4]", "value": "inactive"}]}, {"smiles": "O=C1c2ccccc2C(=O)c2c(Cl)cccc21", "values": [{"measurement": "AC50", "setting": "[3]", "value": "3.72 µM (active)"}, {"measurement": "outcome", "setting": "[6]", "value": "inactive"}]}, {"smiles": "COc1ccc(OC)c(N=Nc2c(O)ccc3ccccc23)c1", "values": [{"measurement": "AC50", "setting": "[6]", "value": "0.107 µM (active)"}]}, {"smiles": "CCCCOC(=O)[C@@H](C)Oc1ccc(Oc2ccc(C(F)(F)F)cn2)cc1", "values": [{"measurement": "outcome", "setting": "[2]", "value": "inactive"}]}, {"smiles": "COC(=O)CSc1cc(N=c2sc(=O)n3n2CCCC3)c(F)cc1Cl", "values": [{"measurement": "outcome", "setting": "[2]", "value": "inactive"}]}, {"smiles": "C#C[C@]1(O)CC[C@H]2[C@@H]3CCC4=CC(=O)CC[C@@H]4[C@H]3CC[C@@]21CC", "values": [{"measurement": "outcome", "setting": "[10]", "value": "inactive"}]}, {"smiles": "CC(Oc1ccc(Oc2ncc(C(F)(F)F)cc2Cl)cc1)C(=O)O", "note": "(configuration not stated)", "values": [{"measurement": "outcome", "setting": "[11]", "value": "inactive"}]}, {"smiles": "OC(c1ccc(F)cc1)(c1cncnc1)c1ccccc1Cl", "note": "(configuration not stated)", "values": [{"measurement": "outcome", "setting": "[11]", "value": "inactive"}, {"measurement": "outcome", "setting": "[12]", "value": "inactive"}]}]}
